ST2 inh – IL1RL1 inhibition. Q01638. AlphaLISA ST2-Fc/biotin-IL-33 interaction, 1 h. inhibition, % for hits at 17 µM. 78,000 tested, 2.3% active. AID 1259354; in the data active = inhibition above about 30%
Target sequence (Q01638 whole entry, looked up): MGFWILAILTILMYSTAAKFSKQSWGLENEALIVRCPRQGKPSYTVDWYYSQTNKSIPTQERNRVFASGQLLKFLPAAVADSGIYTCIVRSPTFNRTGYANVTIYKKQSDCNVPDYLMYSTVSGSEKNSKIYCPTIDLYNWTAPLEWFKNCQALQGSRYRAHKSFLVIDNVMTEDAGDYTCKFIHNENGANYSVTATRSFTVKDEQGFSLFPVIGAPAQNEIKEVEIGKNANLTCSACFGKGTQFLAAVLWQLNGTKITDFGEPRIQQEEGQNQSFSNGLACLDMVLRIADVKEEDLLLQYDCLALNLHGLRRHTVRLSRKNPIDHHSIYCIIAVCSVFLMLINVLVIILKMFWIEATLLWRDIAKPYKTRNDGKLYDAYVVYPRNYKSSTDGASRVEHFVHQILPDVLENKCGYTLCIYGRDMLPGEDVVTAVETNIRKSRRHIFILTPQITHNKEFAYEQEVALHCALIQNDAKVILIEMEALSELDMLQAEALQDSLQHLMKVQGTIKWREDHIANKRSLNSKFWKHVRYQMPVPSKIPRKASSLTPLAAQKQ
An asterisk follows results filed as active; ! = not confirmed by another sample. The sample as a whole holds a higher share of hits than the screen did.

What do the screens show for `O=c1[nH]c2ccc(N=Cc3ccc(O)cc3O)cc2[nH]1`?
ST2 inh: inactive

Results for Cc1cc(N(C)C)nc(Nc2ccc(NC(=O)CCC3CCCC3)cc2)n1 ?
ST2 inh: inactive

Results for O=C1NC(=Nc2ccccc2)SC1Cc1ccccc1 (stereo not given) ?
ST2 inh: inactive

How did O=C(NC1CCCCCC1)c1ccccc1[N+](=O)[O-] do in these assays?
ST2 inh: inactive

How did O=C(Nc1ccccc1-c1ccccc1)c1ccc(Br)o1 do in these assays?
ST2 inh: inactive

Results for NC1=C(N2CCCCC2)C(=O)c2ccccc2C1=O ?
ST2 inh: 71%*

What do the screens show for `CC(Nc1ccc(Cl)cc1N)c1ccccc1` (stereo not given)?
ST2 inh: 57%*

Results for CCc1ccccc1NC(=O)CSc1nc2ccccc2c(=O)n1CCc1ccccc1 ?
ST2 inh: inactive

Results for Cc1noc(C)c1C1CCCN1C(=O)c1cnn2ccn(C)c12 (stereo not given) ?
ST2 inh: inactive

What do the screens show for `CCc1nc2oc(C(=O)c3ccccc3)c(N)c2c2c1COC(C)(C)C2`?
ST2 inh: 40%*!

What do the screens show for `Cc1ccc(CN2CCCC(CO)C2)cc1` (stereo not given)?
ST2 inh: inactive

What do the screens show for `Cc1ccc(N(CC(=O)O)S(C)(=O)=O)cc1C`?
ST2 inh: inactive

How did CNC(=O)c1ccc(/C=C2\Sc3ccccc3N(Cc3ccc(F)cc3)C2=O)cc1 do in these assays?
ST2 inh: inactive

What do the screens show for `O=C(c1ccc2c(c1)N(Cc1ccc(F)cc1Cl)C(=O)CS2)N1CCOCC1`?
ST2 inh: inactive

How did C=CCn1nc(C(=O)O)c2c1CCC(NCc1c(F)cccc1Cl)C2 (stereo not given) do in these assays?
ST2 inh: inactive

What do the screens show for `Cc1ccc(C(=O)N2N=C(c3cccc(Br)c3)CC2(O)C(F)(F)F)cc1` (stereo not given)?
ST2 inh: inactive

Results for COc1ccc(NC(=O)c2coc(=O)c3ccccc23)cc1Cl ?
ST2 inh: inactive

How did Cc1cc(-n2cccn2)ccc1CN1CCN(c2cc(=O)[nH]c(N)n2)CC1 do in these assays?
ST2 inh: 40%*

What do the screens show for `Cc1ccc(N=C2NC(=O)C(Cc3ccccc3)S2)cc1` (stereo not given)?
ST2 inh: inactive

Results for O=C(CCCN1CCOCC1)N1[C@H]2CCNC[C@@H]1CC2 ?
ST2 inh: inactive

What do the screens show for `COc1ccc(O)c(C=Nc2c(C)n(C)n(-c3ccccc3)c2=O)c1`?
ST2 inh: inactive

How did Cc1nc2ccc(N(C)C)cc2s1 do in these assays?
ST2 inh: 33%*

What do the screens show for `O=C(Nc1ccc([N+](=O)[O-])cc1Cl)c1cc(I)ccc1Cl`?
ST2 inh: 31%*

Results for CCCCN(CC)S(=O)(=O)c1ccc2c(c1)CCN2C(=O)C1CC1 ?
ST2 inh: inactive

Results for CCOC(=O)C1=C(C)NC2=C(C(=O)CC(c3ccccc3)C2)C1c1ccc(N(CC)CC)cc1 (stereo not given) ?
ST2 inh: inactive

How did Cn1ccnc1SCCNS(=O)(=O)NCc1ccccc1 do in these assays?
ST2 inh: 31%*

How did Cc1ccccc1-c1nc(CSCC(=O)NC2CC2)c(C)o1 do in these assays?
ST2 inh: inactive

What do the screens show for `Cc1ccoc1C(=O)N1CCC(=O)N(CC2CC2)C(C(C)C)C1` (stereo not given)?
ST2 inh: inactive

Results for COc1ccc(C(=O)Nc2cc(Cl)ccc2Cl)cc1[N+](=O)[O-] ?
ST2 inh: inactive

How did Cc1ccccc1N=C1NC(=O)c2cccc([N+](=O)[O-])c21 do in these assays?
ST2 inh: inactive

How did COCCNC(=O)c1ccc(CN(c2ccc(C)c(C)c2)S(C)(=O)=O)cc1 do in these assays?
ST2 inh: inactive

How did Cc1nc2c(ccc3nc(NC(=O)c4ccc(OC(C)C)cc4)sc32)s1 do in these assays?
ST2 inh: inactive

Results for COc1cccc(OC)c1C(=O)N1CCN=C1SCc1ccc(Br)cc1 ?
ST2 inh: inactive

What do the screens show for `CCOC(=O)c1ccc2[nH]cc(C(=O)c3ccccc3)c(=O)c2c1`?
ST2 inh: inactive

Results for COc1ccc(C2OC(c3ccc(O)cc3)C(C)C2C)cc1OC (stereo not given) ?
ST2 inh: inactive

What do the screens show for `Cc1nnc(SCCCNC(=O)c2ccc3nc[nH]c3c2)s1`?
ST2 inh: inactive

What do the screens show for `COc1cc(C)sc1C(=O)N1CCCC2(CC1)CNC(=O)O2` (stereo not given)?
ST2 inh: inactive

Results for Cc1c(N=Cc2ccccc2O)c(=O)n(-c2ccccc2)n1C ?
ST2 inh: inactive

How did CCNc1ccc(Br)cc1-c1nc2ccccc2n(CC)c1=O do in these assays?
ST2 inh: 77%*

How did O=C(/C=C1\Sc2ccccc2NC1=O)NCc1ccc2c(c1)OCO2 do in these assays?
ST2 inh: inactive

Results for COc1cc(/C=C2/SC(=Nc3ccccc3Cl)NC2=O)cc(OC)c1 ?
ST2 inh: inactive

What do the screens show for `N#C/C(=C\Nc1ccc(S(N)(=O)=O)cc1)c1nc(-c2ccccc2)cs1`?
ST2 inh: inactive

What do the screens show for `COCCNC(=S)N[C@H]1C[C@H]2C(=O)NC[C@@H](CCC(=O)N3CCOCC3)N2C1`?
ST2 inh: inactive

How did Cc1ccsc1[C@@H]1CCN(C(=O)c2cnn(Cc3ccccc3)c2)C[C@H]1O do in these assays?
ST2 inh: inactive

How did CCOc1cc(C=C2C(=O)c3ccccc3C2=O)ccc1OC(C)C(=O)O (stereo not given) do in these assays?
ST2 inh: inactive

What do the screens show for `Cc1cccc(NC(=O)C2(c3ccccc3)CC2(Cl)Cl)c1C` (stereo not given)?
ST2 inh: inactive

Results for COc1cc(C)c(CN2CCC(O)CC2)cc1C ?
ST2 inh: inactive

What do the screens show for `CCc1ccc(NS(=O)(=O)c2ccc(OC)cc2)cc1`?
ST2 inh: inactive

How did Cc1c(CC(Cl)(Cl)Cl)c2c(n1-c1ccc([N+](=O)[O-])cc1)CCCC2=O do in these assays?
ST2 inh: 41%*

Results for COc1cccc(NC(=O)CSc2c3c(nc4ccccc24)CCC3)c1 ?
ST2 inh: inactive

How did CC(=O)Sc1nc(O)c(C=C2C=c3ccc(C)cc3=NC2=O)[nH]1 do in these assays?
ST2 inh: 31%*

How did Cc1ccc(-n2c(SCC(=O)N3CCCCCC3)nc3c(c2=O)SCC3)cc1 do in these assays?
ST2 inh: inactive

What do the screens show for `COc1ccc(-c2cc3ccccn3c2)c(OC)c1`?
ST2 inh: 50%*

What do the screens show for `CCOc1ccc(C(=O)Nc2cccc(NC(=O)C(C)C)c2)cc1[N+](=O)[O-]`?
ST2 inh: inactive

How did CC(=O)NCCCC(=O)N1CCC(=O)N(CC2CC2)C(C(C)C)C1 (stereo not given) do in these assays?
ST2 inh: inactive

What do the screens show for `C=CCN(C(=O)c1ccccc1NC)C(C)C`?
ST2 inh: inactive

Screens: PubChem, Paczesny and Yang Labs, IUPUI and University of Michigan
